PubChem BioAssay AID1159580 (chemical genetic matrix, 2015)
In all, about 5,500 compounds went through this assay and about 2,000 (36%) were called active. Another 18% or so got no clear call; they are omitted. No stated cut-off is given here; in the data, active means normalized growth mostly below about 0.91 (no sharp cut-off); inconclusive means no clear call, values can overlap the other calls; inactive means mostly above about 0.92. This is one part of the list.

Assay: chemical genetic growth profiling, strain panel (AID 1159580);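 further: tested at 20 µM; growth read once vehicle control cultures reached saturation at 30 °C; 1 = growth at the plate median or of vehicle wells; lower values mean less growth of the strain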
Conditions: S. cerevisiae deletion strains, growth OD

Measured: normalized growth

C=Cc1c(C)c2[n-]c1=Cc1[n-]c(c(CC)c1C)C=c1[n-]c3c(c1C)C(=O)C(C(=O)[O-])C=3c1[n-]c(c(C)c1CCC(=O)[O-])C=2.[Cu] (configuration not stated)
inactive: locus YAL021C, strain ccr4, active compounds read low 1.07 | locus YAL026C, strain drs2, active compounds read low 1.02 | locus YBL061C, strain skt5, active compounds read low 1.08 | locus YBR009C, strain hhf1, active compounds read low 1.02 | locus YBR023C, strain chs3, active compounds read low 1.07 | locus YBR171W, strain sec66, active compounds read low 1.09 | locus YBR231C, strain swc5, active compounds read low 1.08 | locus YBR279W, strain paf1, active compounds read low 1.06 | locus YCL011C, strain gbp2, active compounds read low 1.05 | locus YCL016C, strain dcc1, active compounds read low 1.03 | locus YCL061C, strain MRC1, active compounds read low 1.03 | locus YCL069W, strain vba3, active compounds read low 1.07 | locus YDL005C, strain med2, active compounds read low 1.08 | locus YDR159W, strain sac3, active compounds read low 1.09 | locus YDR335W, strain msn5, active compounds read low 1.02 | locus YDR392W, strain spt3, active compounds read low 1.11 | locus YEL003W, strain gim4, active compounds read low 1.03 | locus YEL037C, strain rad23, active compounds read low 1.07 | locus YER015W, strain faa2, active compounds read low 1.02 | locus YFR010W, strain ubp6, active compounds read low 1.1 | locus YGL167C, strain pmr1, active compounds read low 1.08 | locus YGL173C, strain kem1, active compounds read low 1.02 | locus YGL240W, strain doc1, active compounds read low 1.03 | locus YGL253W, strain hxk2, active compounds read low 1.02 | locus YHR027C, strain rpn1, active compounds read low 1.05 | locus YHR030C, strain SLT2, active compounds read low 0.992 | locus YHR079C, strain IRE1, active compounds read low 0.998 | locus YHR142W, strain chs7, active compounds read low 1.08 | locus YJL092W, strain hpr5, active compounds read low 1.07 | locus YJL095W, strain BCK1, active compounds read low 0.957 | locus YJL164C, strain tpk1, active compounds read low 1.05 | locus YJL166W, strain qcr8, active compounds read low 1.01 | locus YJR066W, strain TOR1, active compounds read low 0.957 | locus YKL160W, strain elf1, active compounds read low 1.06 | locus YLL001W, strain dnm1, active compounds read low 1.06 | locus YLR027C, strain aat2, active compounds read low 1.07 | locus YLR113W, strain HOG1, active compounds read low 0.999 | locus YLR221C, strain rsa3, active compounds read low 1.01 | locus YLR258W, strain gsy2, active compounds read low 1.07 | locus YLR262C, strain YPT6 (second series), active compounds read low 1.09 | locus YLR320W, strain mms22, active compounds read low 1.06 | locus YLR342W, strain FKS1, active compounds read low 1.04 | locus YLR357W, strain rsc2, active compounds read low 1.08 | locus YLR370C, strain arc18, active compounds read low 1.04 | locus YLR384C, strain iki3, active compounds read low 1.08 | locus YML120C, strain ndi1, active compounds read low 1.03 | locus YMR058W, strain fet3, active compounds read low 0.967 | locus YMR205C, strain PFK2, active compounds read low 1.11 | locus YNL183C, strain NPR1, active compounds read low 0.862 | locus YNL209W, strain ssb2, active compounds read low 1.04 | locus YNL248C, strain rpa49, active compounds read low 1.03 | locus YNL322C, strain KRE1 (second series), active compounds read low 1.08 | locus YOR001W, strain rrp6, active compounds read low 1.05 | locus YOR070C, strain gyp1, active compounds read low 1.05 | locus YOR080W, strain dia2, active compounds read low 1.06 | locus YOR083W, strain WHI5, active compounds read low 0.992 | locus YOR106W, strain vam3, active compounds read low 0.999 | locus YOR231W, strain MKK1, active compounds read low 1.01 | locus YOR270C, strain vph1, active compounds read low 1.15 | locus YOR290C, strain snf2, active compounds read low 1.06 | locus YPL051W, strain arl3, active compounds read low 1.07 | locus YPL078C, strain atp4, active compounds read low 1.03 | locus YPL256C, strain CLN2, active compounds read low 1.05
active: locus YAL030W, strain snc1, active compounds read low 1.09 [resistant] | locus YCR088W, strain abp1, active compounds read low 1.11 [resistant] | locus YDL040C, strain nat1, active compounds read low 1.08 [resistant] | locus YDR001C, strain nth1, active compounds read low 1.1 [resistant] | locus YDR069C, strain doa4, active compounds read low 1.12 [resistant] | locus YDR137W, strain rgp1, active compounds read low 1.16 [resistant] | locus YDR195W, strain ref2 1.28 [resistant] | locus YDR297W, strain sur2, active compounds read low 1.08 [resistant] | locus YDR334W, strain swr1, active compounds read low 1.11 [resistant] | locus YEL061C, strain CIN8 (second series), active compounds read low 1.09 [resistant] | locus YER016W, strain bim1, active compounds read low 1.09 [resistant] | locus YER111C, strain swi4, active compounds read low 1.09 [resistant] | locus YER155C, strain BEM2 (second series), active compounds read low 1.17 [resistant] | locus YGL227W, strain vid30, active compounds read low 1.1 [resistant] | locus YHR013C, strain ard1, active compounds read low 1.18 [resistant] | locus YJL095W, strain BCK1 (second series), active compounds read low 1.09 [resistant] | locus YJL115W, strain asf1, active compounds read low 1.11 [resistant] | locus YJL129C, strain trk1, active compounds read low 1.15 [resistant] | locus YJL154C, strain vps35, active compounds read low 1.09 [resistant] | locus YJL187C, strain SWE1, active compounds read low 1.08 [resistant] | locus YKR026C, strain gcn3, active compounds read low 1.1 [resistant] | locus YKR091W, strain srl3, active compounds read low 1.08 [resistant] | locus YLL026W, active compounds read low 1.08 [resistant] | locus YLL041C, strain sdh2, active compounds read low 1.08 [resistant] | locus YMR125W, strain sto1, active compounds read low 1.13 [resistant] | locus YMR129W, active compounds read low 1.08 [resistant] | locus YMR231W, strain pep5, active compounds read low 1.08 [resistant] | locus YNL071W, strain lat1, active compounds read low 1.09 [resistant] | locus YNR049C, strain mso1, active compounds read low 1.09 [resistant] | locus YOR265W, strain rbl2, active compounds read low 1.09 [resistant] | locus YPL106C, strain sse1, active compounds read low 1.16 [resistant] | locus YPL240C, strain hsp82, active compounds read low 1.09 [resistant]

Cc1nc2sccn2c(=O)c1CCN1CCC(=C(c2ccccc2)c2ccc(F)cc2)CC1
inactive: locus YAL013W, strain DEP1, active compounds read low 0.965 | locus YAL040C, strain CLN3, active compounds read low 0.99 | locus YCL061C, strain MRC1 (second series), active compounds read low 0.993 | locus YDR150W, strain NUM1, active compounds read low 0.995 | locus YDR363W, strain ESC2, active compounds read low 0.985 | locus YJR075W, strain HOC1, active compounds read low 1.01 | locus YMR263W, strain SAP30, active compounds read low 0.992 | locus YNL175C, strain NOP13, active compounds read low 1.04 | locus YNL197C, strain WHI3, active compounds read low 1.05 | locus YNL224C, strain SQS1, active compounds read low 1.02 | locus YNL322C, strain KRE1, active compounds read low 0.956 | locus YPL241C, strain CIN2, active compounds read low 0.992
